HSF-1 act: increases HSF-1 driven luciferase reporter signal; NIH3T3-HGL HSF-1 luciferase reporter, MG132, 8 h; 100% = twice DMSO control signal; activation, % at 9 µM; 1.7% of 300,000 active;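 active means mean replicate activation of at least 50% with a set share of replicates each reaching 50%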
AHR activator: activates the human aryl hydrocarbon receptor; AHR-responsive luciferase reporter cells, luminescence; activation, % at 5 µM; 2.5% of 320,000 active; AID 2796; in the data active means activation above about 47%
NR0B1 inh: NR0B1 (DAX1) inhibition; P51843; HEK293 Gal4-DAX1 luciferase reporter, luminescence; inhibition, % at 6.75 µM; 0.99% of 340,000 active;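 active means inhibition above the mean over all tested compounds plus 3 SD, cut at about 4.2% in these data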;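 further: inhibition shows as a rise in luminescence from relieved DAX1 repression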
Target sequence (P51843 207-470 limits assumed): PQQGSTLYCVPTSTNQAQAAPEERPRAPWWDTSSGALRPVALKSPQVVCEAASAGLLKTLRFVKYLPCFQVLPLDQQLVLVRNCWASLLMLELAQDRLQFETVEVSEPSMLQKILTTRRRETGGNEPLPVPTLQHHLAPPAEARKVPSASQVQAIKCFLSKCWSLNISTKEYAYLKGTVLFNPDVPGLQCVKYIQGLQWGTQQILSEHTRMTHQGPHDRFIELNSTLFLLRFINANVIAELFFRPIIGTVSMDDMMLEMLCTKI
HSF1 inhib: HSF1 inhibition. activity change, negative = inhibition, % at 7.5 µM (by protocol). 0.77% of 300,000 active. NIH3T3-HGL HSE-luciferase, MG132-induced, luminescence 8 h; active compounds read low;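 active means more than half of replicate wells show activity change below -50%, luminescence cut by over half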;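 further: luciferase reports HSF-1 transcriptional activity via heat shock element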
FXN GAA850 act: increases GAA850 frataxin promoter reporter activity | HEK293 lucGAA850 FXN promoter luciferase reporter, 24 h; percent of 10 µM SAHA response | activation, % at 6 µM | 0.56% of 360,000 active | AID 540364;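 active means activation above the average of all compounds screened plus 3 SD, cutoff fixed separately per campaign, cut at about 7.5% in these data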
Numbers stand for hits; n = inactive; x = no result given. In the library only some 5.4% were active in any assay of this set; here they are far more common.

SMILES	HSF-1 act	AHR activator	NR0B1 inh	HSF1 inhib	FXN GAA850 act
Cc1ccc(NC(=O)Nc2cc(C)on2)cc1	n	n	n	n	n
Cc1nc(Sc2ccc(Br)cc2)c(C#N)c(C)c1[N+](=O)[O-]	128	n	n	n	n
CCSc1nc2ccccc2n1C(=O)/C=C/c1ccc(OC)c(OC)c1	81.8	n	n	n	n
O=C1NC(CCc2ccccc2)C(=O)N1CCOc1cccc(Br)c1 (centres undefined)	n	n	n	n	n
O=[N+]([O-])c1ccccc1CSc1ccccn1	n	n	x	n	n
COc1ccc(CNC(=O)COc2cc(=O)n(C)c3ccccc23)cc1	n	n	n	n	n
CC1CC2(CCCCC2)Nc2ccc3ccccc3c21 (centres undefined)	58	n	n	n	n
Cc1nn(CC(=O)NC(=O)NC2CCCC(C)C2C)c(=O)c(C#N)c1C (centres undefined)	n	n	n	n	n
c1ccc(-c2cccs2)nc1	n	n	n	n	n
CC(OC(=O)c1cccc(-n2cnnn2)c1)C(=O)Nc1ccc(F)c(F)c1F (centres undefined)	x	x	n	x	n
COc1ccccc1CC(=O)NNC(=O)c1ccco1	n	n	n	n	n
CC1CC(C)CN(C(=S)SCc2nc(N)nc(Nc3ccccc3)n2)C1 (centres undefined)	n	n	n	n	n
CCCCCN(C(=O)CCC(=O)OCC(=O)NCCc1ccccc1)c1c(N)n(CCCC)c(=O)[nH]c1=O	x	x	n	x	n
COc1ccc(-n2ncc3c2CC(C)(C)CC3NC(=O)CCn2cncn2)cc1 (centres undefined)	n	x	n	n	n
O=C(NCc1ccco1)c1ccc2c(=O)n(-c3ccccc3)c(=S)[nH]c2c1	n	n	4.9	n	n
CCCNC(=O)CCn1nc(-c2ccc(Cl)cc2)c2ccccc2c1=O	n	n	5.4	n	n
CCc1nnc(NC(=O)c2cc(-c3ccccn3)nc3ccc(Br)cc23)s1	n	49	n	n	n
CCN1C(=O)CC(c2ccc(OC(C)C)cc2)C1=O (centres undefined)	n	n	4.5	n	n
COc1ccc(-c2cn3cc(Cl)ccc3n2)cc1OC	64	56	n	n	n
CCN(CC)C(=O)c1[nH]cnc1C(=O)Nc1cccc(Cl)c1	x	67	n	x	n
COc1cccc2sc3ccc(C#CC4(O)CCCCC4)cc3c(=O)c12	n	n	n	n	n
CCN1C(=O)[C@@H]2[C@H](C1=O)[C@@H]1C(=O)Nc3ccccc3C(=O)N1[C@@H]2c1ccc(Br)cc1	n	n	n	n	n
CC1CCN(Cc2ccc(NC(=O)CC3Oc4ccccc4NC3=O)cc2)CC1 (centres undefined)	n	n	6.2	n	n
O=C1N[C@@H](Cc2c[nH]c3ccccc23)COC(=O)[C@@H](Cc2ccc(F)cc2)CC/C=C/C[C@@H]1CC(=O)N(CCO)Cc1ccccc1	x	n	n	x	n
Cc1cc(N2CCN(C)CC2)nc2ccc(NC(=O)c3cccnc3Cl)cc12	n	n	n	-59	n
SMILES	HSF-1 act	AHR activator	NR0B1 inh	HSF1 inhib	FXN GAA850 act
Cc1ccc(CN2C(=O)C(C)Oc3ccccc32)cc1 (centres undefined)	n	n	n	n	n
Cc1cc(NC(=O)/C=C/c2cccc(F)c2)n(-c2nc3ccccc3[nH]2)n1	n	74	n	n	n
CCCCN(S(=O)(=O)c1ccccc1)S(=O)(=O)c1ccccc1	n	n	n	n	n
O=C(NNC(=S)NC(=O)c1ccc(Br)cc1)c1cccc([N+](=O)[O-])c1	n	53	n	n	n
CCc1ccc(C(=O)/C=C/c2cnn(C)c2C)s1	n	n	5.2	n	n
O=C1CCn2nc(-c3ccc(Cl)cc3)cc2N1	n	48	n	n	n
O=[N+]([O-])c1ccc(Cl)c(S(=O)(=O)NCCc2ccccn2)c1	x	n	n	x	n
COc1ccc(C(=O)N2CCN=C2SCc2cccnc2)cc1OC	n	n	n	-66	n
COc1cc(/C=N/NC(=O)/C(=C\c2ccc3c(c2)OCO3)NC(=O)c2ccccc2)ccc1O	n	69.0	n	n	n
Cc1ccc(S(=O)(=O)NC(=O)C2(C)CCN2C(=O)C2CCCCC2)cc1 (centres undefined)	x	x	x	x	n
CSc1nccc(N/N=C/c2ccccc2)n1	72	n	5.1	n	n
COc1cc2ccccc2cc1C(=O)NC1CCCCC1	x	n	n	x	n
S=C(Nc1ccccc1)N1CCCCCC1	55	n	n	n	n
CCN(CC)C(=O)CSc1nnc(-c2cc(-c3ccc(Cl)cc3)nc3ccccc23)o1	x	n	n	x	n

High-throughput results as filed in PubChem BioAssay.
